Most compounds without a hit are left out; they make up all but 3.4% or so of the library.
MITF act = MITF TRPM1 promoter activation in melanoma cells | 0.75% of 300,000 active | SK-MEL-5 TRPM1-promoter luciferase, 24 h; % of positive control, neutral wells = 0 | activation, % at 12.5 µM;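 active means mean activation of at least 80% with every replicate also reaching 80%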;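 further: 0% = neutral control wells and 100% = parthenolide positive control wells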
Wnt act = Wnt/beta-catenin pathway activation; Wnt/beta-catenin reporter cell assay, activator, plate reader; activation, % at 9.35 µM; 1.2% of 300,000 active; AID 743398; in the data active means activation above about 30%, passing the limit was not always enough;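 further: 0% = neutral control wells and 100% = positive control wells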
miR-122 sensor = miR-122 inhibition in Huh7 cells. Huh7 miR-122 Renilla luciferase sensor, 48 h; neutral wells = 0, positive control = 100. activation (reporter increase), % at 12.5 µM. 0.3% of 340,000 active. AID 602342;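 active means mean replicate activation score at least 90 and every replicate individually at or above 90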;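 further: higher luciferase means less miR-122 activity so hits act as miR-122 inhibitors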
Env fusion inh = blocks HIV Env-driven cell-cell fusion; HeLa-JRFL Env/CEM21 cell fusion, luciferase; inhibition, % at 12.3 µM; 1.1% of 360,000 active;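 active means mean replicate inhibition score of at least 50 and every replicate individually at or above 50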;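 further: 0% = plate neutral controls and 100% = maraviroc near 300 nM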
esBAF inh = blocks esBAF chromatin remodeling in mouse ES cells; Bmi1-luciferase knock-in reporter, 24 h; 100% = twice the neutral-well signal; reporter increase, % at 12.5 µM; 2% of 350,000 active; in the data active means activation above about 40%;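 further: 0% = median of the plate's neutral control wells and 100% = double that signal; a rise in the Bmi1 reporter signal indicates esBAF inhibition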
Active calls of the source: *; i = inactive; ? = inconclusive; nt = no result shown; [ ] = remark or other dose.

SMILES | MITF act | Wnt act | miR-122 sensor | Env fusion inh | esBAF inh
Cc1cccc(N2CC(C(=O)NC3CCCCCC3)CC2=O)c1C (centres undefined) | 5 | 368* | -2 | nt | 17
Cc1ccc(S(=O)(=O)N(C)C[C@@H]2OCCCC[C@@H](C)Oc3ccc(NC(=O)NC(C)C)cc3C(=O)N([C@H](C)CO)C[C@@H]2C)cc1 | nt | nt | 14[16.7 µM] | 10[16.7 µM] | -7
COC(=O)CN1C(=O)S/C(=C/c2cc(C)n(C)c2C)C1=O | 70 | ? | -15 | -201 | 57*
NCC(O)COCCC12CC3CC(CC(C3)C1)C2 (centres undefined) | 1 | nt | 1 | -8 | 4
Cc1ccc(S(=O)(=O)Nc2ccc3c(c2)CC(=O)N([C@H](C)CO)C[C@@H](C)[C@@H](CN(C)S(=O)(=O)c2ccccc2)O3)cc1 | nt | nt | 1[16.7 µM] | 18[16.7 µM] | 1
Cc1ccc(Cc2c(-c3ccc(Br)cc3)nc3ccc(Br)cn23)cc1 | nt | 6 | 1 | -23 | 66*
C[C@H]1CCCCO[C@@H](CN(C)S(=O)(=O)c2ccccc2)[C@@H](C)CN([C@@H](C)CO)C(=O)c2cc(NS(C)(=O)=O)ccc2O1 | nt | nt | 6[16.7 µM] | 5[16.7 µM] | -3
O=C(C[C@H]1CC[C@H]2[C@@H](COC[C@@H](O)CN2Cc2ccccc2)O1)NCCCN1CCOCC1 | nt | nt | 3[16.7 µM] | nt | -2
CO[C@H]1CC[C@H]2CCN(C)C(=O)[C@@H](C)N(C)C(=O)c3cccc(C#N)c3OC[C@@H]1O2 | nt | nt | nt | 5[16.7 µM] | 0
C[C@H](CO)N1C[C@H](C)[C@H](CN(C)Cc2ccncc2)Oc2ccc(NC(=O)c3ccncc3)cc2C1=O | nt | nt | 27[16.7 µM] | -23[16.7 µM] | 1
O=C(COc1ccccc1F)N/N=C1\CCCc2ccccc21 | 71 | 33* | -2 | nt | 61*
O=C(N[C@@H]1CC[C@H](CCn2cc(Cc3ccccc3)nn2)O[C@H]1CO)c1ccccn1 | nt | nt | nt | -9[16.7 µM] | 13
C[C@@H]1CN([C@H](C)CO)C(=O)c2cccc(N(C)C)c2O[C@@H]1CN(C)Cc1ccc(Oc2ccccc2)cc1 | nt | nt | -4[16.7 µM] | 6[16.7 µM] | 0
COc1nc(-c2ccccc2)ccc1-c1noc(-c2ccccc2)n1 | 58 | -5 | 5 | nt | 44*
Cc1ccc(S(=O)(=O)N(C)C[C@@H]2Oc3ccc(NC(=O)Cn4cnnn4)cc3CC(=O)N([C@@H](C)CO)C[C@H]2C)cc1 | nt | nt | -11[16.7 µM] | 18[16.7 µM] | 4
C=C(C)CSc1cc(C)nc2c(-c3ccccc3)c(C)nn12 | -5 | 3 | nt | 61* | 12
Cc1ccc(NC(=O)CCC(=O)c2cccs2)cc1 | nt | 41* | -8 | -27 | 6
CC(=O)Nc1ccc2c(c1)C(=O)N(C)[C@@H]1CC[C@H](CC(=O)NCc3ccc(Cl)cc3)O[C@H]1CO2 | nt | nt | 45[16.7 µM] | nt | -2
COc1ccccc1C(=O)Nc1ccc(Br)cc1C | 40 | 37* | 3 | -6 | 39
Fc1ccc(-c2cnc(-c3cccs3)o2)cc1 | 54 | 34* | 6 | i | -12
CCn1c(-c2ccc(C)cc2)n[nH]c1=S | -17 | -5 | 1 | -35 | nt
COc1ccc(N=Cc2nc(-c3ccccc3)oc2OC(=O)c2ccccc2)cc1 | -11 | 54* | 13 | -21 | nt
C[C@H](CO)N1C[C@H](C)[C@H](CN(C)S(C)(=O)=O)OCCCC[C@H](C)Oc2ccc(NC(=O)Cc3ccccc3)cc2C1=O | nt | nt | -5[16.7 µM] | -21[16.7 µM] | -3
Fc1ccc(Nc2nc3ccccc3s2)cc1 | 67 | -1 | -7 | -48 | 46*
COCOc1ccc(-c2cc(=O)c3c(O)cc(OCOC)cc3o2)cc1 | nt | 15 | 2 | nt | 88*
SMILES | MITF act | Wnt act | miR-122 sensor | Env fusion inh | esBAF inh
COc1cccc(-c2ccc([C@H]3[C@@H](C#N)N(C(=O)c4ccccn4)[C@H]3CO)cc2)c1 | nt | nt | nt | 7[16.7 µM] | 0
CO[C@H]1CN(C)C(=O)c2ccc(NC(=O)C3CCCC3)cc2OC[C@H](C)N(C)C[C@H]1C | nt | nt | 5[16.7 µM] | nt | -2
Cn1c(C(=O)Nc2ccccc2)cc2sccc21 | 32 | 51* | 16 | -84 | -10
Cc1cc(C)n(-c2ccc(C(=O)N3CCc4ccccc43)cc2)n1 | 40 | 17 | -4 | -83 | ?
COCC#Cc1ccc2c(c1)O[C@H](CN(C)CC1CC1)[C@H](C)CN([C@@H](C)CO)S2(=O)=O | nt | nt | nt | 8[16.7 µM] | 0
CCOC(=O)C(c1ccccc1)C(Nc1cc(C(F)(F)F)cc(C(F)(F)F)c1)c1ccccn1 (centres undefined) | nt | -4 | nt | 67* | -5
S=C(NCc1ccccc1)Nc1ccc(Oc2ccccc2)cc1 | nt | -1 | 24 | -7 | -2
COc1ccc(C)cc1NC(=O)CSc1nnc(CC(=O)Nc2cccc(C(F)(F)F)c2)n1C | 2 | nt | 2 | 80* | -5
NC(=O)c1cc([N+](=O)[O-])ccc1NCc1ccc(N)cc1 | -76 | -7 | 0 | 71* | -78
O=c1[nH]c(-c2ccncc2)nc2ccccc12 | -12 | -8 | 11 | -44 | 1
COc1ccc(-c2cc(=O)oc3c(C)c(O)c(CN(C)C)cc23)cc1 | nt | -2 | -6 | 73* | -15
C[C@@H]1CN([C@@H](C)CO)C(=O)c2cccc(NC(=O)Nc3ccc(F)cc3)c2O[C@@H]1CN(C)C(=O)Nc1ccc(F)cc1 | nt | nt | -4[16.7 µM] | -11[16.7 µM] | -2
C[C@H](CO)N1C[C@H](C)[C@H](CN(C)CC2CC2)OCCCC[C@H](C)Oc2ccc(NC(=O)Nc3ccc4c(c3)OCO4)cc2C1=O | nt | nt | -9[16.7 µM] | 41[16.7 µM] | 2
Nn1c(SCc2ccccc2)nnc1-c1ccccn1 | nt | nt | -10 | -98 | 43*
Cc1ccc(C(=O)Nc2ccc3c(c2)OCO3)cc1S(=O)(=O)N1CCOCC1 | 30 | 9 | nt | -2 | nt
CCN(CC)c1ccc2cc(C(N)=O)c(=O)oc2c1 | 28 | 16 | -3 | nt | ?
O=C(COc1ccc2c(c1)C(=O)CC1(CCCCC1)O2)NCc1ccccc1 | nt | -10 | 220* | 20 | 11
O=C(/C=C/c1ccc(OC(F)F)cc1)Nc1cccc(S(=O)(=O)NC2=NCCCCC2)c1 | 11 | 8 | 7 | 8 | 54*
C[C@@H]1CCCCO[C@H](CN(C)Cc2ccccc2)[C@@H](C)CN([C@@H](C)CO)C(=O)c2cc(NC(=O)Nc3ccccc3)ccc2O1 | nt | nt | 11[16.7 µM] | -41[16.7 µM] | -1
Cc1ccc(C(=O)NCC#N)cc1 | -5 | 0 | nt | -11 | nt
O=C1c2ccccc2C(=O)N1CCOc1ccccc1Br | 37 | 0 | 0 | -19 | nt
S=C(NCCCN1CCOCC1)N1CCN(c2nc(-c3ccccc3)cs2)CC1 | -3 | -4 | -3 | 8 | 1
COc1ccc(OCC(=O)Nc2ccc3c(c2)CCC3)cc1 | 1 | 4 | -4 | -3 | 0
CCCc1cc(C(=O)Nc2ccc(C(C)=O)cc2)no1 | 31 | 14 | nt | -23 | 6
COC(=O)[C@]12C[C@H](CC(=O)NCC3CCCCC3)C(=O)N(CCC3=CCCCC3)C1=C[C@H](C(C)(C)C)O[C@@H]2C | nt | -14 | nt | 71* | nt
COc1cc(C(=O)Nc2ccc3c(c2)ncn3C(C)(C)C)cc(OC)c1OC | nt | 23 | -2 | -3 | 3
O=C(c1ccco1)N1CCN(c2ccc(Cl)c(Cl)c2)CC1 | 57 | 12 | -2 | -99 | 44*
CC(C)NC(=O)N(C)C[C@@H]1Oc2cc(-c3ccccc3F)ccc2S(=O)(=O)N([C@@H](C)CO)C[C@@H]1C | nt | nt | 2[16.7 µM] | -11[16.7 µM] | 0

Screening data (PubChem BioAssay)
